Among the data in PubChem BioAssay (EPA / NIEHS) are outcome and AC50 values, retold here.

“And” between values parts separate entries of the source, which are not always exact repeats. Identical values can stand only once. A structure can be active in one record and inactive in another. The source made the active and inactive calls. The calls were made as follows: active = hit-call score of the fitted dose curve at least 0.9, where 1 is the maximum; inactive = score below 0.9.

Read-out in assay [1]: Interferon-gamma inducible Protein 10 (IP10), CXCL10 (gene 3627)
Nature of the assay: BSK_hDFCGF_IP10: BioMAP Diversity Plus: hDFCGF Assay for Interferon-gamma inducible Protein 10 (IP10) Biomarker Activity (AID 2283053). The conditions noted are these: primary human foreskin fibroblasts; actives raise or lower the signal. The gist of the method: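 Human foreskin fibroblast primary cells (hDFCGF system) were dosed with chemical and assayed at 24 h; IP-10 measured by ELISA. Activity fitted bidirectionally relative to DMSO negative control as baseline.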

Read-out in assay [2]: Urokinase-type plasminogen activator receptor (uPAR), PLAUR (gene 5329)
The experiment in a line: BSK_CASM3C_uPAR: BioMAP Diversity Plus: CASM3C Assay for Urokinase-type plasminogen activator receptor (uPAR) Biomarker Activity (AID 2283054).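 Also: cell-surface uPAR protein level quantified by ELISA.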 The conditions noted are these: primary human coronary artery smooth muscle cells; actives raise or lower the signal.

Read-out in assay [3]: Vascular cell adhesion molecule 1 (VCAM1), VCAM1 (gene 7412)
The experiment in a line: BSK_CASM3C_VCAM1: BioMAP Diversity Plus: CASM3C Assay for Vascular cell adhesion molecule 1 (VCAM1) Biomarker Activity (AID 2283055).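 Also: VCAM-1 protein level quantified by ELISA on the cells.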 The conditions noted are these: primary human coronary artery smooth muscle cells; actives raise or lower the signal.

Read-out in assay [4]: Epidermal growth factor receptor (EGFR), EGFR (gene 1956)
The experiment in a line: BSK_hDFCGF_EGFR: BioMAP Diversity Plus: hDFCGF Assay for Epidermal growth factor receptor (EGFR) Biomarker Activity (AID 2283057). The conditions noted are these: primary human foreskin fibroblasts; actives raise or lower the signal. In outline:
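Primary human foreskin fibroblasts were exposed to compound for 24 h, after which cell-surface EGFR was quantified by ELISA. Activity was fitted bidirectionally against the DMSO negative control as baseline.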

Read-out in assay [5]: Interleukin-8 (IL8), CXCL8 (gene 3576)
Nature of the assay: BSK_hDFCGF_IL8: BioMAP Diversity Plus: hDFCGF Assay for Interleukin-8 (IL8) Biomarker Activity (AID 2283058). The conditions noted are these: primary human foreskin fibroblasts; actives raise or lower the signal. In outline:
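ELISA read-out of IL-8 from primary human foreskin fibroblast cultures taken 24 h after dosing; values are bidirectional fits relative to DMSO vehicle.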

Assay [6] can be described thus: BSK_hDFCGF_Proliferation: Cell Proliferation Assessment in the BioMAP Diversity Plus: hDFCGF Assay (AID 2283059).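 Also: curves fitted for both rise and fall of signal versus DMSO baseline.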 The conditions noted are these: primary human foreskin fibroblasts. In outline:
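This proliferation readout used SRB total-protein staining of human foreskin fibroblasts […], normalized to DMSO with bidirectional curve fitting.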

Read-out in assay [7]: Macrophage colony-stimulating factor (MCSF), CSF1 (gene 1435)
The experiment in a line: BSK_hDFCGF_MCSF: BioMAP Diversity Plus: hDFCGF Assay for Macrophage colony-stimulating factor (MCSF) Biomarker Activity (AID 2283060). The conditions noted are these: primary human foreskin fibroblasts; actives raise or lower the signal. The gist of the method: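 ELISA read-out of M-CSF in human dermal foreskin fibroblast cultures, 24 h after chemical dosing; gain or loss of signal fitted bidirectionally relative to DMSO baseline.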

A short description of assay [8]: BSK_hDFCGF_SRB: Viability Assessment in the BioMAP Diversity Plus: hDFCGF Assay (AID 2283061).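 Also: cells exposed to compound for 24 h before the read.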 The conditions noted are these: primary human foreskin fibroblasts. The gist of the method:
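Primary human foreskin fibroblasts; 24 h post-dose; fixed 10% TCA, stained 0.1% SRB, A560 read; total protein as overt cytotoxicity measure; curves fit bidirectionally vs DMSO control.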

Read-out in assay [9]: TIMP metallopeptidase inhibitor 1 (TIMP1), TIMP1 (gene 7076)
The experiment in a line: BSK_hDFCGF_TIMP1: BioMAP Diversity Plus: hDFCGF Assay for TIMP metallopeptidase inhibitor 1 (TIMP1) Biomarker Activity (AID 2283062). The conditions noted are these: primary human foreskin fibroblasts; actives raise or lower the signal. In outline: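 ELISA readout of TIMP-1 from human dermal foreskin fibroblast cultures 24 h post-dosing. Curves were fitted in both directions against DMSO baseline, with SRB total-protein staining in parallel cultures as a cytotoxicity check.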

Read-out in assay [10]: Monokine induced gamma interferon (MIG), CXCL9 (gene 4283)
The experiment in a line: BSK_hDFCGF_MIG: BioMAP Diversity Plus: hDFCGF Assay for Monokine induced gamma interferon (MIG) Biomarker Activity (AID 2283063). The conditions noted are these: primary human foreskin fibroblasts; actives raise or lower the signal. The gist of the method:
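Fibroblasts (human foreskin, primary) dosed, 24 h, MIG by ELISA; fit bidirectional vs DMSO.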

Read-out in assay [11]: Matrix Metallopeptidase 1 (MMP1), MMP1 (gene 4312)
The experiment in a line: BSK_hDFCGF_MMP1: BioMAP Diversity Plus: hDFCGF Assay for Matrix Metallopeptidase 1 (MMP1) Biomarker Activity (AID 2283064). The conditions noted are these: primary human foreskin fibroblasts; actives raise or lower the signal. In outline:
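Primary human foreskin fibroblasts exposed to chemicals for 24 h; MMP1 measured by ELISA. Cytotoxicity tracked by SRB staining in parallel cultures; bidirectional fit relative to DMSO.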

Read-out in assay [12]: Vascular cell adhesion molecule 1 (VCAM1), VCAM1 (gene 7412)
Nature of the assay: BSK_hDFCGF_VCAM1: BioMAP Diversity Plus: hDFCGF Assay for Vascular cell adhesion molecule 1 (VCAM1) Biomarker Activity (AID 2283065). The conditions noted are these: primary human foreskin fibroblasts; actives raise or lower the signal. The gist of the method: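 ELISA read-out of VCAM-1 on human skin fibroblasts, 24 h post-dose; gain or loss of signal fitted bidirectionally against DMSO baseline.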

Read-out in assay [13]: Plasminogen activator inhibitor-1 (PAI1), SERPINE1 (gene 5054)
Nature of the assay: BSK_hDFCGF_PAI1: BioMAP Diversity Plus: hDFCGF Assay for Plasminogen activator inhibitor-1 (PAI1) Biomarker Activity (AID 2283066). The conditions noted are these: primary human foreskin fibroblasts; actives raise or lower the signal. In outline: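 Human foreskin fibroblasts in the hDFCGF system were dosed with compound for 24 h; PAI-1 was quantified by ELISA. Bidirectional curve fitting used DMSO as negative control and baseline.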

Read-out in assay [14]: Intercellular Adhesion Molecule 1 (ICAM1), ICAM1 (gene 3383)
The experiment in a line: BSK_KF3CT_ICAM1: BioMAP Diversity Plus: KF3CT Assay for Intercellular Adhesion Molecule 1 (ICAM1) Biomarker Activity (AID 2283067). The conditions noted are these: primary human keratinocytes with fibroblasts; actives raise or lower the signal. The gist of the method:
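ELISA readout of ICAM-1; KF3CT human skin co-culture (keratinocytes + foreskin fibroblasts), 24 h post-dose; gain/loss fit vs DMSO baseline.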

Read-out in assay [15]: Interferon-gamma inducible Protein 10 (IP10), CXCL10 (gene 3627)
Nature of the assay: BSK_KF3CT_IP10: BioMAP Diversity Plus: KF3CT Assay for Interferon-gamma inducible Protein 10 (IP10) Biomarker Activity (AID 2283068). The conditions noted are these: primary human keratinocytes with fibroblasts; actives raise or lower the signal. The gist of the method:
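Signal is secreted/surface IP-10 by ELISA in a human primary skin co-culture of keratinocytes and foreskin fibroblasts, taken 24 h post-dosing; DMSO served as negative control.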

Assay [16] can be described thus: BSK_KF3CT_SRB: Viability Assessment in the BioMAP Diversity Plus: KF3CT Assay (AID 2283069).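 Also: total protein by sulforhodamine B staining as a cytotoxicity measure; read 24 h after compound addition.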 The conditions noted are these: primary human keratinocytes with fibroblasts. The gist of the method: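 Human keratinocyte and foreskin fibroblast co-culture exposed to chemical for 24 h. Total protein measured in parallel cultures by 0.1% sulforhodamine B staining after 10% TCA fixation, read at 560 nm; bidirectional fit relative to DMSO.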

Read-out in assay [17]: Interleukin-1 alpha (IL1a), IL1A (gene 3552)
Nature of the assay: BSK_KF3CT_IL1a: BioMAP Diversity Plus: KF3CT Assay for Interleukin-1 alpha (IL1a) Biomarker Activity (AID 2283070). The conditions noted are these: primary human keratinocytes with fibroblasts; actives raise or lower the signal. The gist of the method:
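Primary human keratinocyte plus foreskin fibroblast co-culture, dosed and measured at 24 h in 96-well plates. IL-1a level quantified by ELISA; bidirectional fit relative to DMSO.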

Read-out in assay [18]: TIMP metallopeptidase inhibitor 2 (TIMP2), TIMP2 (gene 7077)
The experiment in a line: BSK_KF3CT_TIMP2: BioMAP Diversity Plus: KF3CT Assay for TIMP metallopeptidase inhibitor 2 (TIMP2) Biomarker Activity (AID 2283071). The conditions noted are these: primary human keratinocytes with fibroblasts; actives raise or lower the signal. The gist of the method: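 Human primary keratinocyte/foreskin fibroblast co-culture dosed with chemical and sampled at 24 h. TIMP-2 levels quantified by ELISA; bidirectional fitting against DMSO negative control as baseline.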

Read-out in assay [19]: Collagen III, COL3A1 (gene 1281)
The experiment in a line: BSK_hDFCGF_CollagenIII: BioMAP Diversity Plus: hDFCGF Assay for Collagen III Biomarker Activity (AID 2283056). The conditions noted are these: primary human foreskin fibroblasts; actives raise or lower the signal. The gist of the method: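 hDFCGF primary human dermal fibroblasts; 24 h chemical exposure; collagen III by ELISA; bidirectional curve fit vs DMSO baseline (gain or loss of signal).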

Read-out in assay [20]: Transforming growth factor beta 1 (TGFb1), TGFB1 (gene 7040)
Nature of the assay: BSK_KF3CT_TGFb1: BioMAP Diversity Plus: KF3CT Assay for Transforming growth factor beta 1 (TGFb1) Biomarker Activity (AID 2283072). The conditions noted are these: primary human keratinocytes with fibroblasts; actives raise or lower the signal. The gist of the method:
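Human keratinocyte plus foreskin fibroblast primary co-culture, dosed with chemical for 24 h. TGF-b1 quantified by ELISA. Activity fitted bidirectionally against DMSO negative control as baseline.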

On to `CC(=O)[C@H]1CC[C@H]2[C@@H]3CC=C4C[C@@H](O)CC[C@]4(C)[C@H]3CC[C@]12C`, for which the result in assay [1], in [2], in assay [3], in [4], in assay [5] and in [6] was inactive. The result in [7], in [8], in assay [9], in [10], in assay [11] and in [12] was inactive. For the same compound, the outcome in assay [13], in [14], in assay [15], in assay [16], in assay [17] and in [18] was inactive. The AC50 in assay [3] was 9.48 µM (active).

As to `O=C(O)c1ccc([N+](=O)[O-])cc1`, the result in assay [1], in [2], in assay [3], in assay [19], in assay [4] and in assay [5] was inactive. The result in assay [6], in assay [7], in assay [8], in [9], in assay [10] and in assay [11] was inactive. Moreover, the outcome in assay [12], in assay [13], in assay [14], in assay [15], in [16] and in [17] was inactive. Moreover, the result in assay [18] and in assay [20] was inactive.

As for `COc1cc(C=O)ccc1OC(=O)C(C)C`, the outcome in [1], in assay [2], in assay [3], in assay [4], in [5] and in assay [6] was inactive. For the same compound, the outcome in [7], in assay [8], in [9], in [10], in assay [11] and in [12] was inactive. The outcome in [13], in assay [14], in assay [15], in [16], in [17] and in [18] was inactive. The AC50 in [2] was 5.27 µM (active).

In the case of `c1ccc2sc(SN(C3CCCCC3)C3CCCCC3)nc2c1`, the result in assay [1], in [2], in [3], in assay [4], in assay [5] and in assay [9] was inactive. Besides, the result in assay [10], in [11], in assay [12], in [14], in assay [15] and in [16] was inactive. Besides, the result in assay [17], in assay [18] and in assay [20] was inactive. The AC50 in assay [6] was 2.77 µM (active); in assay [7], 951 nM (active); in assay [8], 4.26 µM (active); in [13], 2.8 µM (active).

Take `CC(C)Oc1ccccc1O`: the outcome in assay [1], in assay [2], in assay [3], in [19], in assay [4] and in [5] was inactive. Besides, the outcome in assay [7], in assay [8], in assay [9], in assay [10], in [11] and in assay [12] was inactive. Moreover, the result in assay [13], in assay [14], in assay [15], in assay [16], in assay [17] and in [18] was inactive. Moreover, the outcome in [20] was inactive. In [6], the AC50 was 20 µM (active).

With `C[C@H]1C[C@@H]2[C@H]([C@@H](O)C[C@@]3(C)[C@H]2CC[C@]3(O)C(=O)CO)[C@@]2(C)C=CC(=O)C=C12`, the outcome in assay [1], in assay [2], in [4], in assay [5], in assay [6] and in assay [7] was inactive. Moreover, the outcome in assay [9], in [10], in [12], in [13], in [14] and in [15] was inactive. Moreover, the outcome in assay [16], in assay [17] and in assay [18] was inactive. For the same compound, the half-maximal activity concentration (AC50) in assay [2] was 1.2 µM (active); in assay [3], 860 nM (active) and 150 nM (active); in assay [8] it was 394 nM (active) and 339 nM (active); in assay [11], 150 nM (active) and 626 nM (active); in assay [13] it was 0.15 µM (active).

A word on the AC50: it is the concentration giving half of the maximal activity seen.
